Drawing on PubChem BioAssay, this text covers activation, outcome and potentiation for 14 compounds.

For some assays here: Entries with a potency or affinity are not part of this list. Calls of active or inactive are those of the source.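 The calls were made as follows, unless noted: active = fluorescence ratio normalized to control raised more than 50% in primary screen plus both repeat runs; inactive = the rest.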

In experiment [1] the test system is TRPC4 beta (transient receptor potential cation channel C4), mouse. In words: activators of mouse TRPC4 channel, confirmation, cell-based, Fluo4 calcium, HEK293 TRPC4beta/mu-opioid, duplicates, 10 µM (AID 2426).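 As to activation: percent rise of integrated ratio over buffer wells lacking compound which define 0%.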 The conditions noted are these: Fluo4 calcium fluorescence, at 10 µM; stronger effect = higher value.
Experiment [2] deals with transient receptor potential cation channel C4 beta (TRPC4), mouse. As to the kind of experiment: activators of mouse TRPC4 channel, confirmation, cell-based, second round, Fluo4, HEK293 TRPC4beta/mu-opioid, 1 µM (AID 2461;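 active = primary screen active and over 50% activation in each of two duplicate runs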;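 as to activation: 0% = wells without test compound as baseline of integrated fluorescence ratio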). The conditions noted are these: Fluo4 calcium fluorescence, at 1 µM; stronger effect = higher value.
Experiment [3] has as its system TRPC4 (transient receptor potential cation channel C4 beta), mouse. As to the kind of experiment: positive allosteric modulators of mouse TRPC4, confirmation, cell-based, second round, Fluo-4, HEK293 TRPC4beta/mu-opioid, 1 µM (AID 2554;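 active = primary screen hit whose fluorescence ratio, in both repeats, exceeds the weak agonist control mean by 3 SD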). The conditions noted are these: DAMGO EC20, Fluo-4 calcium flux, at 1 µM; stronger effect = higher value. (In general: Calcium flux is commonly read through the fluorescence of an indicator in the cells.)

The subject of experiment [4] is TRPC4 beta (transient receptor potential cation channel C4), mouse. As to the kind of experiment: positive allosteric modulators of mouse TRPC4, confirmation, cell-based, Fluo-4, HEK293 TRPC4beta/mu-opioid (AID 2555;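 active = primary screen hit whose calcium fluorescence ratio, in both repeats, exceeds the weak agonist control mean by 3 SD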). Conditions: DAMGO EC20, Fluo-4 calcium flux, at 10 µM; stronger effect = higher value.
Experiment [5] deals with Short transient receptor potential channel 4 (Mus musculus) (UniProt Q9QUQ5). As to the kind of experiment: inhibitors of mouse TRPC4 channel, confirmation, cell-based, Fluo4, HEK293 TRPC4beta/mu-opioid (AID 2636;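 active = calcium signal cut by more than 3 SD below the full-agonist control yet still positive, in both repeats and the earlier primary screen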). Conditions: DAMGO, Fluo4 calcium flux, at 10 µM; stronger effect = higher value.
Experiment [6] shares this target. As to the kind of experiment: inhibitors of mouse TRPC4 channel, confirmation, cell-based, second round, Fluo4, HEK293 TRPC4beta/mu-opioid, 1 µM (AID 2637;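 active = calcium signal ratio cut to more than 3 SD under the fully stimulated control mean yet still positive, in both repeats and the primary screen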). Conditions: Fluo4 calcium flux, DAMGO, at 1 µM; stronger effect = higher value.
Experiment [7] shares this target. As to the kind of experiment: TRPC4 positive allosteric modulators, dose response, cell-based, HEK293 TRPC4/mu-opioid, Fluo-4 calcium, EC20 DAMGO (AID 434941;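 active = earlier screen potentiator hit that boosts the TRPC4 ion channel at some dose, with a dose response; inactive = no potentiation, no dose response, or not a prior hit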;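 also: calcium entry triggered by an EC20 dose of DAMGO at the co-expressed mu-opioid receptor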).
Experiment [8] shares this target. As to the kind of experiment: mouse TRPC4 channel inhibitors, dose response, cell-based, HEK293 TRPC4/mu-opioid, Fluo-4 calcium (AID 434942;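 active = primary screen inhibitor hit that blocks the TRPC4 channel at some tested dose, yielding a dose curve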).
Experiment [9] concerns the target Short transient receptor potential channel 6 (Mus musculus) (UniProt Q61143). In words: inhibition of mouse TRPC6 channel, confirmation, selectivity assay for TRPC4 inhibitor project, cell-based, HEK293, membrane potential dye, duplicate (AID 434948;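 active = active in primary screen and both duplicates, each dropping signal beyond three positive-control SD with fluorescence still positive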). Conditions: HEK293 TRPC6, membrane potential dye fluorescence, at 10 µM; inhibition: stronger effect = higher value, stimulated with maximal-effect acetylcholine unless noted; outcome: stimulated with maximal-effect acetylcholine unless noted.

Experiment [10] shares this target. In words: activation of mouse TRPC6 channel, confirmation, selectivity assay for TRPC4 activator project, cell-based, HEK293, membrane potential dye, duplicate (AID 434950;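 active = membrane potential signal rise above negative control mean plus 3 SD in both duplicates, also active in the earlier TRPC4 screen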;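 as to activation: 0% = buffer only wells and 100% = acetylcholine maximal-effect wells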). The conditions noted are these: HEK293 TRPC6, membrane potential fluorescence, at 10 µM; stronger effect = higher value.
Experiment [11] shares this target. As to the kind of experiment: TRPC6 potentiation by TRPC4 potentiator hits, confirmation, selectivity assay for TRPC4 potentiator project, HEK293 cells, membrane potential dye, duplicate (AID 434952;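 active = compound raising the membrane signal above positive-control mean plus 3 SD in both repeats, and a primary screen hit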). Conditions: HEK293 TRPC6, membrane potential dye fluorescence, at 10 µM; maximal acetylcholine added after compound unless noted.
The target of experiment [12] is Short transient receptor potential channel 4 (Mus musculus) (UniProt Q9QUQ5). As to the kind of experiment: calcium flux activators in TRPC4/5HT1a cells, counter-screen for TRPC4 activator project, cell-based, second counter screen, HEK293 TRPC4/5HT1a, Fluo-4 (AID 434977;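 active = calcium signal rise above buffer-control mean plus 5 SD in both duplicates, and also a hit in the primary screen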;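 as to activation: plate controls were assay buffer for no effect and maximal serotonin response for full effect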). Conditions: Fluo-4 calcium flux, at 10 µM; stronger effect = higher value.
Experiment [13] can be described thus: calcium flux inhibitors in TRPC4/5HT1a cells, confirmation, counter-screen for TRPC4 inhibitor project, cell-based, second counter screen, HEK293 TRPC4/5HT1a, Fluo-4 (AID 434978;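 active = primary screen active whose calcium signal fell more than 3 SD beyond the full-serotonin control mean in both duplicate plates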;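 also: serotonin given first at submaximal then at maximal dose after compound preincubation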). The conditions noted are these: Fluo-4 calcium flux, at 10 µM; inhibition: stronger effect = higher value, serotonin added to trigger calcium flux unless noted; outcome: serotonin added to trigger calcium flux unless noted.

In experiment [14] the test system is TRPC4 (mouse), co-expressed with 5HT1a in HEK293. In words: calcium flux potentiators in TRPC4/5HT1a cells, confirmation, counter-screen for TRPC4 potentiator project, cell-based, second counter screen, HEK293 TRPC4/5HT1a, Fluo-4 (AID 434979;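 active = signal rise over 3 SD above mean of control wells given weak agonist, in both repeats and first screen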). Conditions: Fluo-4 calcium flux, at 10 µM; outcome: serotonin added at its EC20 dose unless noted; potentiation: stronger effect = higher value, serotonin added at its EC20 dose unless noted.

Experiment [15] in a line: calcium flux activation in mu-opioid HEK293 cells, confirmation, counter-screen for TRPC4 activator project, cell-based, HEK293 mu-opioid receptor line (AID 449723;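 active = hit in primary screen, with calcium signal over 5 SD above buffer well mean in both duplicates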;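 also: counter screen cells carry the mu-opioid receptor alone and lack TRPC4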). The conditions noted are these: Fluo-4 calcium fluorescence, at 10 µM; stronger effect = higher value.
Experiment [16] in a line: calcium flux enhancement in mu-opioid HEK293 cells, confirmation, counter-screen for TRPC4 allosteric potentiator project, cell-based, HEK293 mu-opioid receptor line (AID 449724;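 active = calcium signal rise more than 3 SD above the low-dose agonist control mean, in both duplicate plates and the primary screen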;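 also: HEK293 cells carrying mu-opioid receptor only with no TRPC4 channel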). Conditions: Fluo-4 calcium flux, at 10 µM; compound added before EC20 DAMGO stimulus unless noted.

Chain of Short transient receptor potential channel 4 (Mus musculus) (Q9QUQ5 whole entry, looked up): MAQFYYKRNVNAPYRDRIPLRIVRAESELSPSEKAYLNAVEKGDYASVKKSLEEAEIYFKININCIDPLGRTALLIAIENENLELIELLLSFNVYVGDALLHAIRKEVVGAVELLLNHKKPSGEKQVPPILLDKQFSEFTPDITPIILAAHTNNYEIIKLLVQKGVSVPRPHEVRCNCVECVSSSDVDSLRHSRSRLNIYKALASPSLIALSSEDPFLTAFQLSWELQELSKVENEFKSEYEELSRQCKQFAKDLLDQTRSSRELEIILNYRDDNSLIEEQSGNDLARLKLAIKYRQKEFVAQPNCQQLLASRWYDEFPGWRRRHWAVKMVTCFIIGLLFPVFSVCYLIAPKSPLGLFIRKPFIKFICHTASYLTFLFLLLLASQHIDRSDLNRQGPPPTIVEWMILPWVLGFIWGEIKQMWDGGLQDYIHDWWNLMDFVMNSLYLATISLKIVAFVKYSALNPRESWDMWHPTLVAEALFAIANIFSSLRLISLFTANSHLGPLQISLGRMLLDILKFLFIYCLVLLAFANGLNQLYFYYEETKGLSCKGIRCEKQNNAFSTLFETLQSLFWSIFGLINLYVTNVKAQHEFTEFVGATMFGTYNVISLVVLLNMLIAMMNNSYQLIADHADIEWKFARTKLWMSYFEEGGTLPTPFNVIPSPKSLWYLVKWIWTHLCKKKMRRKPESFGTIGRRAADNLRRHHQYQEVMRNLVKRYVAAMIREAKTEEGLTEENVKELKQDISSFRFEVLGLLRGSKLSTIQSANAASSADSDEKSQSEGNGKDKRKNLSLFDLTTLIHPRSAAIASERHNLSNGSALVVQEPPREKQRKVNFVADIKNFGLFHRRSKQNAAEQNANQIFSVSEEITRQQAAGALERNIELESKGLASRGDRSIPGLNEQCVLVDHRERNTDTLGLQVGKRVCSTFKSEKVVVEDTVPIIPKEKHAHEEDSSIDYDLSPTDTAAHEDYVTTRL
Chain of Short transient receptor potential channel 6 (Mus musculus) (Q61143 whole entry, looked up): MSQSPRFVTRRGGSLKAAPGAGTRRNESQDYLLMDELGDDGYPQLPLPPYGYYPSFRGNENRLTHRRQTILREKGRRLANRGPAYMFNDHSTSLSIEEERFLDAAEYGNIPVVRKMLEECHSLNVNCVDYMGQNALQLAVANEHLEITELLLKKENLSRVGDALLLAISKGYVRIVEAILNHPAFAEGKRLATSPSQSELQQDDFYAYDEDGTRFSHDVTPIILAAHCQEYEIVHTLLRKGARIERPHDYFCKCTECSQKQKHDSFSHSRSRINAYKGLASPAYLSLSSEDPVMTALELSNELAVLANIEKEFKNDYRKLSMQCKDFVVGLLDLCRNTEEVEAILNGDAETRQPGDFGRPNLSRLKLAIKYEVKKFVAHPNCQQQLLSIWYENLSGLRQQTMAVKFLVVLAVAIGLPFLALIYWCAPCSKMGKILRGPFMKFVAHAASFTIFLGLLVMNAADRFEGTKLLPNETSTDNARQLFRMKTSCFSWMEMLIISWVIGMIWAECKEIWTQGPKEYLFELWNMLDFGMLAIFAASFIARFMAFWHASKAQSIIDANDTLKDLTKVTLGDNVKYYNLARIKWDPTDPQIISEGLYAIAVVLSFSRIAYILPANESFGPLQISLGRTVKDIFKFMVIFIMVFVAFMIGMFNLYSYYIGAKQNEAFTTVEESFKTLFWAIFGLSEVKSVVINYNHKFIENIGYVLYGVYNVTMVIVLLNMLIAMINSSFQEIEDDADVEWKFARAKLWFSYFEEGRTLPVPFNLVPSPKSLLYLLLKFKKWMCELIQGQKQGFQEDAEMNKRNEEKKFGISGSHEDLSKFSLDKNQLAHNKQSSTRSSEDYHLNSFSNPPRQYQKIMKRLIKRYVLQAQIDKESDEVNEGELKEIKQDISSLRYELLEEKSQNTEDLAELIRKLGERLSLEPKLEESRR

For the compound `O=C1OC(c2ccc([N+](=O)[O-])cc2)=N/C1=C/N1CC2CC(C1)c1cccc(=O)n1C2` (centres undefined), the activation in [1] is 158% (active); in experiment [10], 254% (active); in experiment [12], 64.7% (active); in experiment [15], 55.4% (active). Further, the result in experiment [2], in experiment [3], in [4], in experiment [5], in experiment [6] and in experiment [7] was inactive. Besides, the result in experiment [8], in experiment [9], in experiment [11], in experiment [13], in experiment [14] and in experiment [16] was inactive.

For the compound `c1ccc2oc(N3CCNCC3)nc2c1`, the activation in experiment [1] was 81% (active); in experiment [2], 53% (active); in [12], 24.8% (active). For the same compound, the result in [3], in experiment [5], in [6], in experiment [7], in experiment [8] and in [9] was inactive. Also, the outcome in experiment [10], in experiment [11], in experiment [13], in experiment [15] and in experiment [16] was inactive. For the same compound, the potentiation in experiment [4] was 19% (active); in experiment [14], 31.8% (active).

As to `CN(C)C=C1C(=O)N(C2CCCCC2)C(=O)N(C2CCCCC2)C1=O`, the values for the activation in experiment [1], in experiment [12] and in [15] were 83% (active), 124% (active) and 39.4% (active), respectively. Besides, the result in [2], in [3], in [4], in experiment [5], in experiment [6] and in [7] was inactive. Also, the result in experiment [8] and in experiment [10] was inactive. The outcome in experiment [9], in experiment [11], in [13], in experiment [14] and in [16] was “inactive [setting not given]” throughout.

`Fc1cccc(C2NCCc3[nH]cnc32)c1` (centres undefined): the activation in [1] is 201% (active); in [12] it was 53.4% (active). For the same compound, the outcome in experiment [2], in experiment [3], in experiment [4], in experiment [5], in [6] and in experiment [7] was inactive. For the same compound, the result in experiment [8], in experiment [9], in [10], in experiment [11], in experiment [13] and in [14] was inactive. Also, the outcome in experiment [15] and in experiment [16] was inactive.

For the compound `CN(C)C(CNC(=O)Cc1ccc(Br)cc1)c1ccccc1` (centres undefined), the figures for the activation in experiment [1], in experiment [2] and in experiment [10] were 96% (active), 133% (active) and 38.5% (active), respectively. Further, the result in experiment [3], in experiment [4], in experiment [5], in experiment [6], in [7] and in experiment [8] was inactive. For the same compound, the call in experiment [9], in experiment [11], in experiment [12], in experiment [13], in experiment [14] and in experiment [15] was inactive. Moreover, the result in experiment [16] was inactive.

For the compound `Clc1ccc2sc(C3CCNCC3)nc2c1`, the figures for the activation in [1], in experiment [2] and in [12] were 210% (active), 166% (active) and 82.6% (active), respectively. Also, the outcome in experiment [3], in [4], in experiment [5], in [6], in experiment [7] and in experiment [8] was inactive. Also, the result in experiment [9], in [10], in experiment [11], in [13], in experiment [14] and in [15] was inactive. For the same compound, the result in experiment [16] was inactive.

Turning to `COc1ccc(CNCCc2c[nH]c3ccccc23)cc1OC`, the activation is 110% (active) in [1] and 28% (active) in [10]. The result in experiment [2], in [3], in experiment [4], in experiment [5], in experiment [6] and in experiment [7] was inactive. For the same compound, the result in [8], in experiment [9], in experiment [11], in experiment [12], in experiment [13] and in experiment [14] was inactive. Also, the result in [15] and in [16] was inactive.

On to `COc1ccc(C(=O)C2CCCN(C3CSCCSC3)C2)cc1OC` (centres undefined), for which the activation was 166% (active) in experiment [1], 86% (active) in [2], 33.5% (active) in [10] and 87.7% (active) in experiment [12]. In addition, the result in experiment [3], in experiment [4], in [5], in experiment [6], in experiment [7] and in experiment [8] was inactive. Further, the call in experiment [9], in experiment [11], in experiment [13], in [14], in experiment [15] and in experiment [16] was inactive.

For the compound `CCC1(C)CC(CCNCc2ccc(N(C)C)cc2)(c2ccc(F)cc2)CCO1` (centres undefined), the activation in experiment [1] was 184% (active). Also, the outcome in experiment [2], in [3], in [4], in experiment [5], in experiment [6] and in experiment [7] was inactive. Also, the outcome in experiment [8], in [9], in experiment [10], in experiment [11], in experiment [12] and in experiment [13] was inactive. Besides, the result in experiment [14], in [15] and in experiment [16] was inactive.

As for `COc1ccc(C(CNC(=O)Cc2ccc(Cl)c(Cl)c2)N(C)C)cc1` (centres undefined), the activation in [1] was 120% (active); in experiment [2] it was 95% (active); in experiment [10], 40.5% (active). Also, the outcome in experiment [3], in [4], in experiment [5], in experiment [6], in experiment [7] and in experiment [8] was inactive. The result in [9], in [11], in experiment [12], in experiment [13], in [14] and in experiment [15] was inactive. In addition, the outcome in experiment [16] was inactive.

Regarding `CCOc1cc(CNCCc2c[nH]c3ccccc23)cc(Cl)c1OC`, the values for the activation in [1] and in experiment [12] were 129% (active) and 65.6% (active), respectively. Also, the outcome in experiment [2], in [3], in experiment [4], in experiment [5], in [6] and in [7] was inactive. The result in experiment [8], in experiment [9], in experiment [10], in [11], in experiment [13] and in [14] was inactive. In addition, the result in experiment [15] and in experiment [16] was inactive.

Turning to `Cc1ccc(C)c(NC(=S)NCCc2cnc[nH]2)c1`, the activation was 137% (active) in experiment [1] and 69.3% (active) in [12]. Further, the outcome in [2], in experiment [3], in [4], in experiment [5], in [6] and in [7] was inactive. Besides, the result in [8], in [9], in experiment [10], in experiment [11], in experiment [13] and in experiment [14] was inactive. Moreover, the result in experiment [15] and in [16] was inactive.

With `COc1ccc(C(CNC(=O)CCc2ccsc2)N(C)C)cc1` (centres undefined), the activation in experiment [1] was 67% (active); in experiment [2], 129% (active); in experiment [10], 45.5% (active). Moreover, the outcome in experiment [3], in [4], in experiment [5], in [6], in [7] and in experiment [8] was inactive. Besides, the compound was classed as inactive in experiment [9], in experiment [11], in [12], in experiment [13], in experiment [14] and in [15]. Also, the outcome in experiment [16] was inactive.

Turning to `CN(C)C1(CNC(=O)c2ccc(Cl)c(S(=O)(=O)NCc3ccco3)c2)CCCCC1`, the result in experiment [1], in experiment [3], in experiment [4], in [5], in experiment [6] and in [7] was inactive. Besides, the result in experiment [8], in [9], in [11], in experiment [12], in experiment [13] and in experiment [14] was inactive. The outcome in experiment [15] and in experiment [16] was inactive. In addition, the activation in experiment [2] was 71% (active); in [10], 36% (active).
